From PubChem BioAssay (NCI)
About 83,000 compounds went through this panel and 20% of them were active in at least one assay; those are over-represented in the sample as a whole.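 In brief: 96-well plates, 48 h treatment, single concentration, percent growth endpoint.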 A number with no mark means an inactive call. Activity calls are given as the source filed them. The calls were made as follows: active = growth percent below 10; inactive = the rest.

Columns and labels:
Assay in all cases: NCI-60 one-dose screen, 48 h (100 = growth as untreated, 0 = no growth, -100 = all killed)
Settings in all cases: 10 µM unless noted
[1] = tested on: SR leukemia
[2] = tested on: RPMI-8226 leukemia
[3] = tested on: OVCAR-8 ovarian
[4] = tested on: OVCAR-5 ovarian
[5] = tested on: OVCAR-4 ovarian
[6] = tested on: SK-OV-3 ovarian
[7] = tested on: IGROV1 ovarian
[8] = tested on: OVCAR-3 ovarian
[9] = tested on: HS 578T breast
[10] = tested on: NCI/ADR-RES ovarian

CCCCCCCCCC[C@@H](C)[C@@H]1CC(=O)N[C@H]([C@@H](C)O)C(=O)N[C@@H](C)C(=O)N[C@H](C)C(=O)N[C@@H](CCC(N)=O)C(=O)N[C@H](Cc2ccc(O)cc2)C(=O)N[C@@H](C(C)CC)C(=O)O1 (stereo not given in full)
growth [1]: 75% | growth [2]: 35.1% | growth [3]: 51.8% | growth [4]: 92.2% | growth [5]: 30.9% | growth [6]: 66.5% | growth [7]: 76.2% | growth [8]: 48.4% | growth [9]: 89% | growth [10]: 93.6%

Oc1ccc(CSc2nnc(-c3ccc(Br)cc3)o2)c2cccnc12
growth [1]: 42.3% | growth [2]: 10.8% | growth [3]: 27.7% | growth [4]: 89.6% | growth [5]: 22% | growth [6]: 50.2% | growth [7]: 31.6% | growth [8]: 27.4% | growth [9]: -2.18% (active) | growth [10]: 13.4%

Cc1ccc(S(=O)(=O)N/N=C/c2cn(-c3ccc(F)cc3)nc2-c2ccc(S(C)(=O)=O)cc2)cc1
growth [1]: 107% | growth [2]: 106% | growth [3]: 102% | growth [4]: 105% | growth [5]: 101% | growth [6]: 105% | growth [7]: 99.7% | growth [8]: 109% | growth [9]: 107% | growth [10]: 106%

CC(C)C[C@H]1C(=O)O[C@H](C(C)C)C(=O)N(C)[C@@H](C(C)C)C(=O)O[C@H](C(C)C)C(=O)N(C)[C@@H](C(C)C)C(=O)O[C@H](C(C)C)C(=O)N1C
growth [1]: 14.4% | growth [2]: -11.1% (active) | growth [3]: 16% | growth [4]: 17.7% | growth [5]: 18.3% | growth [6]: -9.29% (active) | growth [7]: 37% | growth [8]: 17.6% | growth [9]: 38.2% | growth [10]: -1.7% (active)

COc1ccc2c(c1)c(-c1nnc(N)nc1-c1cn(C)c3ccccc13)cn2C
growth [1]: 84.7% | growth [2]: 105% | growth [3]: 103% | growth [4]: 86.5% | growth [5]: 91.3% | growth [6]: 102% | growth [7]: 95.1% | growth [8]: 96.8% | growth [9]: 91.2% | growth [10]: 90.5%

O=S(=O)(NCCCNc1nccc(-n2cnc3ccccc32)n1)c1ccc(F)cc1
growth [1]: 36.8% | growth [2]: 57.7% | growth [3]: 62.5% | growth [4]: 98.6% | growth [5]: 44.2% | growth [6]: 85.1% | growth [7]: 91.8% | growth [8]: 86.7% | growth [9]: 82.4% | growth [10]: 64.3%

COc1ccccc1/C=C/C=N/NC1=NC2C(S1)N(C)C(=O)N2c1ccccc1 (stereo not given)
growth [1]: 16.7% | growth [2]: 18.9% | growth [3]: 24.4% | growth [4]: 33.3% | growth [5]: 56.8% | growth [6]: 62.4% | growth [7]: 19.4% | growth [8]: -27.2% (active) | growth [9]: 25.5% | growth [10]: 10.4%

Nc1ccc(-c2nnc(SCc3ccc(O)c4ncccc34)o2)cc1
growth [1]: 18.8% | growth [2]: -9.68% (active) | growth [3]: 8.94% (active) | growth [4]: 25% | growth [5]: -1.57% (active) | growth [6]: -15.3% (active) | growth [7]: 0.429% (active) | growth [8]: 7.75% (active) | growth [9]: -12.6% (active) | growth [10]: -9.89% (active)

Cc1[nH]nc2ccc(-c3nc4cnc(N5CCN(C)CC5)cn4c3Nc3ccc(F)cc3Br)cc12
growth [1]: 4.63% (active) | growth [2]: -6.49% (active) | growth [3]: 6.47% (active) | growth [4]: 80.3% | growth [5]: 64.6% | growth [6]: 97.4% | growth [7]: 59.7% | growth [8]: 10.5% | growth [9]: 91.5% | growth [10]: 49.4%

COC[C@@]1(C)CC[C@]2(C)CC[C@]3(C)C(=CC[C@@H]4[C@@]5(C)CCCNC(C)(C)[C@@H]5CC[C@]43C)C2C1 (stereo not given in full)
growth [1]: 4.07% (active) | growth [2]: 21.3% | growth [3]: 88.6% | growth [4]: 80% | growth [5]: 65.6% | growth [6]: 104% | growth [7]: 52.3% | growth [8]: 78.3% | growth [9]: 78.5% | growth [10]: 72.6%

Oc1ccc(CSc2nnc(-c3ccccc3)n2-c2ccccc2)c2cccnc12
growth [1]: 33.6% | growth [2]: 10.9% | growth [3]: 16.8% | growth [4]: 43.7% | growth [5]: 15.8% | growth [6]: 9.62% (active) | growth [7]: 9.4% (active) | growth [8]: 6.38% (active) | growth [9]: 9.17% (active) | growth [10]: 8.58% (active)

Cc1nn(-c2ccccc2)cc1/C=N/Nc1nc(Nc2ccccc2)nc(Nc2ccc(S(N)(=O)=O)cc2)n1
growth [1]: 33.6% | growth [2]: -23.1% (active) | growth [3]: 18.2% | growth [4]: -13.2% (active) | growth [5]: 14.9% | growth [6]: 50.5% | growth [7]: 13.1% | growth [8]: -31.1% (active) | growth [9]: 13.8% | growth [10]: 76.4%

CC(C)=CCc1c2c(c(O)c3c1O[C@]14C(=C[C@@H]5C[C@H]1C(C)(C)O[C@@]4(C/C=C(/C)C(=O)O)C5=O)C3=O)CC(O)C(C)(C)O2 (stereo not given in full)
growth [1]: -5.31% (active) | growth [2]: -18.5% (active) | growth [3]: -25.1% (active) | growth [4]: -10.7% (active) | growth [5]: 18.7% | growth [6]: 30.4% | growth [7]: 5.2% (active) | growth [8]: -96.4% (active) | growth [9]: 15.7% | growth [10]: 18%

Cn1ccnc1C(=O)/C=C/c1ccc(C(=O)Nc2ccc(NC(=O)CCNC(=O)c3csc(Br)n3)cc2)cc1
growth [1]: 12.5% | growth [2]: 14.5% | growth [3]: 63.9% | growth [4]: 78.8% | growth [5]: 64.1% | growth [6]: 100% | growth [7]: 41.7% | growth [8]: 15.5% | growth [9]: 95.5% | growth [10]: 60.9%

O=C(/C=C1\C=CN(CCCCCCF)c2ccccc21)n1ccc2ccccc21
growth [1]: 85.8% | growth [2]: 74.7% | growth [3]: 101% | growth [4]: 99.3% | growth [5]: 81.9% | growth [6]: 98.8% | growth [7]: 67.6% | growth [8]: 100% | growth [9]: 96.7% | growth [10]: 105%

IP(CCCCCCCCCCSc1n(Cc2ccc3ccccc3c2)c(-c2ccccc2)c(-c2ccccc2)[n+]1Cc1ccc2ccccc2c1)(c1ccccc1)(c1ccccc1)c1ccccc1
growth [1]: -39.8% (active) | growth [2]: -38% (active) | growth [3]: -50.3% (active) | growth [4]: -76.1% (active) | growth [5]: -68.6% (active) | growth [6]: -63% (active) | growth [7]: -66.5% (active) | growth [8]: -86.4% (active) | growth [9]: -30.4% (active) | growth [10]: 29.6%

Oc1ccc(CSc2nnc(-c3ccc(Br)cc3)n2-c2ccccc2)c2cccnc12
growth [1]: 37.7% | growth [2]: 13.7% | growth [3]: 23.4% | growth [4]: 54.4% | growth [5]: 35.7% | growth [6]: 23.3% | growth [7]: 18.9% | growth [8]: 41.5% | growth [9]: 13% | growth [10]: 12.2%

CC(C)=CCc1c(O)c(CC=C(C)C)c2c(c1O)C(=O)C1=C[C@@H]3C[C@H]4C(C)(C)O[C@@](C/C=C(\C)C(=O)O)(C3=O)[C@@]14O2
growth [1]: -4.41% (active) | growth [2]: -23.1% (active) | growth [3]: 10.1% | growth [4]: 8.41% (active) | growth [5]: 33.2% | growth [6]: 42.4% | growth [7]: -21.8% (active) | growth [8]: -55% (active) | growth [9]: 27.7% | growth [10]: 10.7%

C=C1C(=O)O[C@@H]2C[C@@H](C)CCC(=O)[C@](C)(OC(C)=O)C[C@H](OC(=O)/C(C)=C\C)[C@@H]12
growth [1]: 4.94% (active) | growth [2]: 32.3% | growth [3]: 66.8% | growth [4]: 114% | growth [5]: 81.2% | growth [6]: 94.8% | growth [7]: 89.2% | growth [8]: 34.9% | growth [9]: 101% | growth [10]: 97.2%

O=C(c1cccc(F)c1)n1ccc2cc(NC(=S)Nc3cccnc3)ccc21
growth [1]: 81.6% | growth [2]: 99.3% | growth [3]: 102% | growth [4]: 101% | growth [5]: 103% | growth [6]: 105% | growth [7]: 97.4% | growth [8]: 107% | growth [9]: 94.4% | growth [10]: 105%

CC[C@@](C)(NC(=O)C(C)(C)NC(=O)[C@@H](NC(=O)[C@@H]1CCCN1C(=O)C(C)(C)NC(=O)[C@H](CC(C)C)NC(=O)CNC(=O)C(C)(C)NC(=O)[C@@H](NC(=O)C(C)(C)NC(=O)[C@H](CCC(N)=O)NC(=O)[C@H](C)NC(=O)C(C)(C)NC(=O)[C@H](C)NC(=O)C(C)(C)NC(=O)[C@H](C)NC(=O)C(C)(C)NC(C)=O)C(C)C)C(C)C)C(=O)N[C@@H](CCC(N)=O)C(=O)N[C@@H](CCC(N)=O)C(=O)N[C@H](CO)CC1CCCCC1
growth [1]: 27.7% [5 µM] | growth [2]: -16.2% [5 µM] (active) | growth [3]: 87.7% [5 µM] | growth [4]: 19.9% [5 µM] | growth [5]: 58% [5 µM] | growth [6]: 18.5% [5 µM] | growth [7]: 42.1% [5 µM] | growth [8]: 19.2% [5 µM] | growth [9]: 46.6% [5 µM] | growth [10]: 101% [5 µM]

IP(CCCSc1n(Cc2ccc3ccccc3c2)c(-c2ccccc2)c(-c2ccccc2)[n+]1Cc1ccc2ccccc2c1)(c1ccccc1)(c1ccccc1)c1ccccc1
growth [1]: 5.94% (active) | growth [2]: 14.8% | growth [3]: 38.6% | growth [4]: 58.5% | growth [5]: 23.2% | growth [6]: 29.4% | growth [7]: 23.9% | growth [8]: 8.3% (active) | growth [9]: 67.1% | growth [10]: 94.1%

CN1CCN(c2ccc3c(c2)nc(NNC(=O)c2ccncn2)c2cccn23)CC1
growth [1]: 14.9% | growth [2]: 24.5% | growth [3]: 21.8% | growth [4]: 54% | growth [5]: 36.4% | growth [6]: 25% | growth [7]: 22.4% | growth [8]: 38% | growth [9]: 71.3% | growth [10]: 18.8%
